In PubChem BioAssay (NCATS):
Results filed as inconclusive are left out. A call without a number means that no potency is given here. Values without a mark were called inactive. Activity calls are given as the source filed them. Calls follow the shape of the dose curve; as a rule, active = well fitted cell-killing curve with a large enough effect; inconclusive = small, poorly fitted or top-dose-only effect, or effect the other way; inactive = no such curve, though single readings can be large or run the other way.

Experiments:
[1] = Viability qHTS for spleen associated tyrosine kinase inhibitor (SYKi) naive MV4-11 cells (AID 1963823); also: nearly all actives have a fitted effect of over 40% in size
In short: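 Luminescence from CellTiter-Glo, developed 10 min at room temperature, gave viability of MV4-11 cells never exposed to SYK inhibitor. Cells (500/well) had been incubated with compounds for 72 hr under standard culture conditions.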

[2] = Viability qHTS for spleen associated tyrosine kinase inhibitor (SYKi) drug resistant MV4-11 cells (AID 1963824); also: nearly all actives have a fitted effect of over 35% in size
In short: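 SYK-inhibitor-resistant MV4-11 AML cells were seeded at 500 per well onto compound and cultured 72 hours (37 °C, 5% CO2). CellTiter-Glo was then added, and after 10 min at room temperature, luminescence gave viability.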
Potency is read from the fitted curve at half-maximal effect.

Structure (SMILES) | Potency [1] | Potency [2] | viability (% of control) [1] | viability, % of control [2]
C=C1CC[C@H](O)CC1=C/C=C1\CCC[C@]2(C)[C@@H]([C@H](C)/C=C/[C@H](C)C(C)C)CC[C@@H]12 | 8.2 µM (active) | 9.2 µM (active) |  | 
CC(C)C(N)C(=O)OCCOCn1cnc2c(=O)[nH]c(N)nc21 (stereo not drawn) | inactive | inactive |  | 
C[C@@H]1O[C@@H](O[C@H]2[C@H](O[C@H]3[C@H](O[C@H]4CC[C@@]5(C)C(CC[C@]6(C)C5CC=C5[C@@H]7CC(C)(C)C[C@@H](O)[C@]7(C)CC[C@]56C)C4(C)C)O[C@H](C(=O)O)[C@@H](O)[C@@H]3O)O[C@H](C(=O)O)[C@H](O)[C@@H]2O)[C@H](O)[C@H](O)[C@H]1O (stereo partly drawn) |  |  | 101% [at 9.25 µM] | 89.8% [at 9.25 µM]
CCC(C)C(=O)O[C@@H]1[C@@H](O)[C@@H](O[C@H]2O[C@H](CO)[C@@H](O)[C@H](O)[C@H]2O)O[C@H](CO)[C@H]1O (stereo partly drawn) | inactive | inactive |  | 
C=C1C(=O)O[C@@H]2C[C@@]3(C)CCC[C@H](C)C3=C[C@H]12 | 13 µM (active) | 7.31 µM (active) |  | 
COCC(c1ccc(C(F)(F)F)cc1)N1CCN(C2(C)CCN(C(=O)c3c(C)ncnc3C)CC2)CC1C (stereo not drawn) | inactive | inactive |  | 
CC(O)(C(=O)C1CC1(CO)COC1OC(CO)C(O)C(O)C1O)C1C(O)CC2C3CC=C4CC(O)CC(O)C4(C)C3C(O)CC21C (stereo not drawn) | 0.217 µM (active) | 0.217 µM (active) |  | 
O=C(O)c1ccnc2cc(-c3nc4ccccc4n3CCN3CCCCC3)sc12 | inactive | inactive |  | 
CC1(C)CCC[C@]2(C)[C@H]3CC(=O)O[C@]3(C)CC[C@@H]12 | inactive | inactive |  | 
